Records with an inconclusive call do not appear. Entries that show only a call come without a potency. Active and inactive are the calls of the source. Calls follow the shape of the dose curve; as a rule, active = well fitted cell-killing curve with a large enough effect in the repeat runs; inconclusive = weak or mixed curves, or effect the other way; inactive = flat fitted curve, though single readings scatter.
test: cAMP Responsive Elements (CRE) small molecule antagonists, cell-based qHTS assay: qHTS cell viability counter screen (AID 2060913); details: CRE-bla HEK293T viability, CellTiter-Glo luminescence, 5 h; series mostly up to 92.4 µM; also: nearly all actives have a fitted effect of over 40% in size
From the text: U.S. Tox21 Program National Center for Advancing Translational Sciences [NCATS] Division of Preclinical Innovation [DPI] U.S. Environmental Protection Agency [EPA] National Institutes of Environmental Health Sciences [NIEHS] National Toxicology Program [NTP] U.S. Food and Drug Administration [FDA] Tox21 Assay Overview: CREB (cyclic-AMP Responsive Element Binding Protein) is a cellular transcription factor. It binds to certain DNA sequences called cAMP Responsive Elements (CRE) and regulates the transcription of the genes. […] This cell line can be used to find agonists/antagonists of the cyclic AMP signaling pathway. The activation of the report gene under culture conditions can be detected by fluorescence intensity. This cell line has been used to screen the Tox21 10K compound library to identify agonists that induce oxidative stress. The cytotoxicity of the Tox21 compound library against the CRE-bla cell line was tested in parallel by measuring the cell viability using CellTiter-Glo assay (Promega, Madison, WI) in the same wells.
Tox21 Assay Protocol Summary: CRE-bla Hek 293T cells were suspended in assay medium (DMEM containing 10% dialyzed FBS, 0.1 mM NEAA, 1 mM sodium pyruvate and 25 mM HEPES) and dispensed at 2,000 cells/4 uL /well into 1536-well black wall/clear bottom plates using a Multidrop Combi (ThermoFisher Scientific, Waltham, MA) dispenser. After the assay plates were incubated at 37 C/5% CO2 for 18 hrs, 23 nL of compounds dissolved in DMSO, positive controls or DMSO only was transferred to the assay plate by a pintool workstation (Kalypsys, San Diego, CA), followed by addition of 1 uL of 1.25uM NKH477 (0.25 uM as final concentration) in assay medium using a Flying Reagent Dispenser (Aurora Discovery, San Diego, CA). The plates were incubated at 37 C and 5% CO2 for 3 hrs. Then 1 uL of LiveBLAzer B/G FRET substrate (Invitrogen, Carlsbad, CA) was added to each well using Bioraptr Flying Reagent Dispenser (FRD, Aurora Discovery, San Diego, CA). The plates were incubated at room temperature for 2 h, then fluorescence intensities were measured using an Envision plate reader (PerkinElmer, Shelton, CT) at Excitation 405nm, Emission 460nm and 530nm. The % activity was determined from the ratio of 460nm/530nm. For cell viability readout that measures cytotoxicity, 4 uL /well of CellTiter-Glo reagent was added into the assay plates using Bioraptr FRD. After 30 min incubation at room temperature, the luminescence intensity in the assay plates was measured using a ViewLux (PerkinElmer, Shelton, CT) plate reader.
Potency is read from the fitted curve at half-maximal effect.

SMILES | Potency | viability change, negative = cytotoxic
CCc1ccc(CC)cc1 | inactive | 
Cc1cc2c(cc1S(N)(=O)=O)S(=O)(=O)CCC2 | inactive | 
O=CC1CC1 | inactive | 
CCOc1ccccc1OCC | inactive | 
O=S1(=O)OC(c2ccc(O)cc2)(c2ccc(O)cc2)c2ccccc21 | inactive | 
C=O | inactive | 
O=C(O)c1ccc(O)c(O)c1 | inactive | 
CCCCCN(CCCCC)C(=O)C(CCC(=O)O)NC(=O)c1ccc(Cl)c(Cl)c1 (stereo not given) | inactive | 
C[C@@H]1CCC[C@H](C)N1CCCC(O)(c1ccccc1)c1ccccn1 (stereo not given in full) | inactive | 
CC(C)(C)c1cc(C(C)(C)C)c(O)c(C(C)(C)C)c1 | inactive | 
O=C(O)CNC(=O)CNC(=O)CNC(=O)CSC(=O)c1ccccc1 | inactive | 
COc1nc(C)nc(Cl)c1NC1=NCCN1 | inactive | 
CN(CCOc1ccc(NS(C)(=O)=O)cc1)CCc1ccc(NS(C)(=O)=O)cc1 | inactive | 
CCCCCCCC#N | inactive | 
CO[Si](C)(OC)c1ccccc1 | inactive | 
COc1ccc(C(=O)c2ccccc2O)c(O)c1 | inactive | 
C=CC(=O)OCCCCCCOC(=O)C=C | inactive | 
CCCCCCOC(=O)CCCCC(=O)OCCCCCC | inactive | 
C[C@]12CCC(=O)C=C1[C@@H]1C[C@@H]1[C@H]1[C@@H]3[C@@H]4C[C@@H]4[C@@]4(CCC(=O)O4)[C@@]3(C)CC[C@@H]12 | inactive | 
CCCCC(C=O)CC (stereo not given) | inactive | 

SMILES | Potency | viability change, negative = cytotoxic
COc1cccc(Br)c1 | inactive | 
CC(C)(C)CC(C)(C)N | inactive | 
CCCC(=O)OC | inactive | 
O=c1[nH]cccc1O | inactive | 
C=C1C(CCl)(CCl)C2(Cl)C(Cl)C(Cl)C1(Cl)C2(Cl)Cl (stereo not given) | 60.4 µM (active) | 
CCCOCCOCCOCCO | inactive | 
CC(=O)/C=C/C1C(C)=CCC(C)C1(C)C (stereo not given) | inactive | 
CC(=O)CCC=C(C)C | inactive | 
O=C(O)CC(C(=O)O)S(=O)(=O)O (stereo not given) | inactive | 
C=Cc1ccccn1 | inactive | 
CCc1c(C(=O)O)c(=O)cnn1-c1ccc(Cl)cc1 | inactive | 
COc1ccc(C(=O)c2ccc(C)cc2)c(O)c1 | inactive | 
CCC/C=C/CO | inactive | 
O=C(O)[C@H](O)[C@@H](O)[C@H](O)[C@H](O)CO | inactive | 
N[C@@H](CSCCCO)C(=O)O |  | 1.17% [at 18.9 µM] (inactive)
CCCCCCCCCCCBr | inactive | 
COC(=O)c1ccccc1OC | inactive | 
O=[N+]([O-])c1c(Cl)cc(Cl)cc1Cl | inactive | 
O=C(Cl)c1cccc([N+](=O)[O-])c1 | inactive | 
O=C(O)C(=O)Cc1ccccc1 | inactive | 
